Records with an inconclusive call do not appear. Activity calls are given as the source filed them. Rule for the calls, unless noted: active = hit-call score of the fitted dose curve at least 0.9, where 1 is the maximum; inactive = score below 0.9.

Experiment [1] concerns the target Retinoic acid receptor RXR-alpha (Homo sapiens) (UniProt P19793). As to the kind of experiment: ATG_RXRa_TRANS: Attagene TRANS-FACTORIAL HepG2 Assay for human Retinoid X Receptor alpha (RXRa) (AID 2283012; active = hit-call score of the fitted dose curve at least 0.9, where 1 is the maximum). The essentials: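 Chimeric NR-GAL4 trans-activation in HepG2, 24 h treatment; reporter transcripts quantified by fluorescence on capillary electrophoresis, analysed for upward change from DMSO.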

Experiment [2] concerns the target human Retinoid X Receptor beta (RXRb), RXRB (gene 6257) (UniProt P28702). As to the kind of experiment: ATG_RXRb_TRANS: Attagene TRANS-FACTORIAL HepG2 Assay for human Retinoid X Receptor beta (RXRb) (AID 2283013; active = hit-call score of the fitted dose curve at least 0.9, where 1 is the maximum). The essentials:
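After a 24 h incubation with test chemical, transfected HepG2 cells carrying NR-Gal4 fusions and GAL4-UAS reporter transcription units yield RNA whose reporter cDNA is FAM-labelled, HpaI-cut and sized by capillary electrophoresis; increases over DMSO are scored.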

Experiment [3] concerns the target human Thyroid Receptor alpha (THRa1), THRA (gene 7067) (UniProt P10827). As to the kind of experiment: ATG_THRa1_TRANS: Attagene TRANS-FACTORIAL HepG2 Assay for human Thyroid Receptor alpha (THRa1) (AID 2283014; active = hit-call score of the fitted dose curve at least 0.9, where 1 is the maximum). The essentials:
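Transient HepG2 transfection, NR-Gal4 chimera driving GAL4-UAS reporters; 24 h compound exposure; total RNA, oligo(dT) RT, PCR, fluorescent primer extension, capillary electrophoresis. Upward direction vs DMSO control.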

The target in experiment [4] is human Vitamin D Receptor (VDR), VDR (gene 7421) (UniProt P11473). As to the kind of experiment: ATG_VDR_TRANS: Attagene TRANS-FACTORIAL HepG2 Assay for human Vitamin D Receptor (VDR) (AID 2283022; active = hit-call score of the fitted dose curve at least 0.9, where 1 is the maximum). The essentials: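 RT-PCR/capillary electrophoresis read-out of reporter mRNA induction in transiently transfected HepG2; 24 h dosing; chimeric NR-Gal4 (TRANS format); gain-of-signal fit against DMSO baseline.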
Sequence of human Vitamin D Receptor (VDR), VDR (gene 7421) (P11473 whole entry, looked up, the tested form may be a part): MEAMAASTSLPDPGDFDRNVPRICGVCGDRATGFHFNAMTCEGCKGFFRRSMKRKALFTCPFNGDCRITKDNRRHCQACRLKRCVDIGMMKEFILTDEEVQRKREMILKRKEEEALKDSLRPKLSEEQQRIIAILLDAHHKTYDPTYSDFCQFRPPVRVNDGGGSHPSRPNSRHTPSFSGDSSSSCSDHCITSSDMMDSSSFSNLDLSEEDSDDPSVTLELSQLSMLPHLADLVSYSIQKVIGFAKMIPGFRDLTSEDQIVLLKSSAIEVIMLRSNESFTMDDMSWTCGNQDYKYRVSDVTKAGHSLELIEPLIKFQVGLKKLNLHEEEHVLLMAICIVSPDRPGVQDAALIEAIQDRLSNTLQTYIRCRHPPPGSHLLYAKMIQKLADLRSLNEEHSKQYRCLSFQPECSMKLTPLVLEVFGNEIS

Read-out in experiment [5]: E-selectin (Homo sapiens) (UniProt P16581)
The experiment is described as follows: BSK_3C_Eselectin: BioMAP Diversity Plus: 3C Assay for Eselectin Biomarker Activity (AID 2283015).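 Note: cell surface E-selectin protein quantified by ELISA 24 h after dosing.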 The following applies: primary human endothelial cells (HUVEC); actives raise or lower the signal. The essentials:
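HUVEC, 3C stimulation; compound exposure 24 h; E-selectin by ELISA; gain- or loss-of-signal fitted bidirectionally vs DMSO baseline.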

Read-out in experiment [6]: Interleukin-1 alpha (IL1a), IL1A (gene 3552)
The experiment is described as follows: BSK_BE3C_IL1a: BioMAP Diversity Plus: BE3C Assay for Interleukin-1 alpha (IL1a) Biomarker Activity (AID 2283016). Particulars: primary human bronchial epithelial cells; actives raise or lower the signal. The essentials:
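Measured in human lung primary bronchial epithelial cells: IL-1a by ELISA at 24 h after dosing, with bidirectional fitting against DMSO.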

Read-out in experiment [7]: Monocyte Chemoattractant Protein-1 (MCP1), CCL2 (gene 6347)
The experiment is described as follows: BSK_3C_MCP1: BioMAP Diversity Plus: 3C Assay for Monocyte Chemoattractant Protein-1 (MCP1) Biomarker Activity (AID 2283017). The following applies: primary human endothelial cells (HUVEC); actives raise or lower the signal. The essentials: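 HUVEC, 3C system; 24 h chemical exposure; MCP-1 by ELISA; bidirectional curve fit vs DMSO baseline.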

Read-out in experiment [8]: Human Leukocyte Antigen - DR isotype (HLADR), HLA-DRA (gene 3122)
The experiment is described as follows: BSK_3C_HLADR: BioMAP Diversity Plus: 3C Assay for Human Leukocyte Antigen - DR isotype (HLADR) Biomarker Activity (AID 2283019).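 For outcome: ELISA of cell-surface HLA-DR on HUVEC 24 h after dosing.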 The following applies: primary human endothelial cells (HUVEC); actives raise or lower the signal. The essentials:
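HUVEC, 3C stimulation, 24 h post-dose; HLA-DR by ELISA; bidirectional curve fit vs DMSO baseline; gain or loss of signal scored.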

Read-out in experiment [9]: Monokine induced gamma interferon (MIG), CXCL9 (gene 4283)
As to the kind of experiment: BSK_3C_MIG: BioMAP Diversity Plus: 3C Assay for Monokine induced gamma interferon (MIG) Biomarker Activity (AID 2283021). Particulars: primary human endothelial cells (HUVEC); actives raise or lower the signal. The essentials:
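ELISA-measured MIG in dosed HUVEC 3C cultures at 24 h, analysed by bidirectional fitting with DMSO defining baseline activity.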

The nature of experiment [10]: BSK_3C_SRB: Viability Assessment in the BioMAP Diversity Plus: 3C Assay (AID 2283023).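 Note: cells read 24 h after compound dosing; fitted both ways against DMSO so a hit may be signal rise or drop.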 The following applies: primary human endothelial cells (HUVEC). The essentials:
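HUVEC, 24 h post-dose; 10% TCA fix, 0.1% SRB stain, A560 nm. Bidirectional curve fit vs DMSO negative control.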

Experiment [11] can be described thus: BSK_3C_Vis: BioMAP Diversity Plus: 3C Assay for Morphology Visualization (AID 2283025).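 For AC50: light microscopy image of cell morphology used as background control.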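 Note: fitted both ways so gain or loss versus DMSO counts.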 The following applies: primary human endothelial cells (HUVEC). The essentials:
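Light-microscopy morphology readout, 24 h exposure, human primary umbilical vein endothelium; analysed relative to DMSO with bidirectional fitting.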

Read-out in experiment [12]: Pselectin, SELP (gene 6403)
As to the kind of experiment: BSK_4H_Pselectin: BioMAP Diversity Plus: 4H Assay for Pselectin Biomarker Activity (AID 2283026). The following applies: primary human endothelial cells (HUVEC); actives raise or lower the signal. The essentials: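 Bidirectional fits against DMSO gave the endpoint. Cells: primary human umbilical vein endothelium, chemical-treated for 24 h before ELISA detection of P-selectin.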

Experiment [13] can be described thus: BSK_4H_SRB: Viability Assessment in the BioMAP Diversity Plus: 4H Assay (AID 2283027).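 For AC50: curves fitted both ways versus DMSO so AC50 may be loss or gain.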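 Note: cells exposed to compound for 24 h before staining.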 The following applies: primary human endothelial cells (HUVEC). The essentials:
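HUVEC, 24 h post-dose; 10% TCA fix, 0.1% SRB stain, A560 nm. Total protein = overt cytotoxicity, parallel to biomarker read. Bidirectional fit vs DMSO baseline.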

Experiment [14] is described as follows: BSK_BE3C_SRB: Viability Assessment in the BioMAP Diversity Plus: BE3C Assay (AID 2283028). The following applies: primary human bronchial epithelial cells. The essentials:
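Primary human bronchial epithelium; chemical dosing, 24 h; 10% TCA fix, 0.1% SRB stain, A560; bidirectional fit vs DMSO baseline.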

Read-out in experiment [15]: Thrombomodulin, THBD (gene 7056)
As to the kind of experiment: BSK_3C_Thrombomodulin: BioMAP Diversity Plus: 3C Assay for Thrombomodulin Biomarker Activity (AID 2283029). The following applies: primary human endothelial cells (HUVEC); actives raise or lower the signal. The essentials:
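In a multiplexed primary-cell system, human umbilical vein endothelium received chemical and was assayed 24 h later for thrombomodulin by ELISA. Parallel cultures were SRB-stained (0.1% SRB after 10% TCA fixation, read at 560 nm) to flag cytotoxicity.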

Read-out in experiment [16]: Interleukin-8 (IL8), CXCL8 (gene 3576)
The experiment is described as follows: BSK_3C_IL8: BioMAP Diversity Plus: 3C Assay for Interleukin-8 (IL8) Biomarker Activity (AID 2283020). The following applies: primary human endothelial cells (HUVEC); actives raise or lower the signal. The essentials: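 Using DMSO-treated wells as the baseline, bidirectional curve fitting was applied to ELISA-measured IL-8 from human umbilical vein endothelial cultures sampled 24 h after compound addition.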

Read-out in experiment [17]: Matrix Metallopeptidase 1 (MMP1), MMP1 (gene 4312)
The experiment is described as follows: BSK_BE3C_MMP1: BioMAP Diversity Plus: BE3C Assay for Matrix Metallopeptidase 1 (MMP1) Biomarker Activity (AID 2283024). The following applies: primary human bronchial epithelial cells; actives raise or lower the signal. The essentials: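 In this multiplexed primary-cell system, human bronchial epithelium received chemicals for 24 h before an ELISA for MMP1. Values reflect bidirectional fits normalised to the DMSO baseline.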

Read-out in experiment [18]: Monocyte Chemoattractant Protein-1 (MCP1), CCL2 (gene 6347)
As to the kind of experiment: BSK_4H_MCP1: BioMAP Diversity Plus: 4H Assay for Monocyte Chemoattractant Protein-1 (MCP1) Biomarker Activity (AID 2283018). Particulars: primary human endothelial cells (HUVEC); actives raise or lower the signal. The essentials:
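Primary human umbilical vein endothelium is exposed to chemical for 24 h before MCP-1 is assayed by ELISA. Concentration-response fitted bidirectionally relative to DMSO.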

Sequence of human Thyroid Receptor alpha (THRa1), THRA (gene 7067) (P10827 whole entry, looked up, the tested form may be a part): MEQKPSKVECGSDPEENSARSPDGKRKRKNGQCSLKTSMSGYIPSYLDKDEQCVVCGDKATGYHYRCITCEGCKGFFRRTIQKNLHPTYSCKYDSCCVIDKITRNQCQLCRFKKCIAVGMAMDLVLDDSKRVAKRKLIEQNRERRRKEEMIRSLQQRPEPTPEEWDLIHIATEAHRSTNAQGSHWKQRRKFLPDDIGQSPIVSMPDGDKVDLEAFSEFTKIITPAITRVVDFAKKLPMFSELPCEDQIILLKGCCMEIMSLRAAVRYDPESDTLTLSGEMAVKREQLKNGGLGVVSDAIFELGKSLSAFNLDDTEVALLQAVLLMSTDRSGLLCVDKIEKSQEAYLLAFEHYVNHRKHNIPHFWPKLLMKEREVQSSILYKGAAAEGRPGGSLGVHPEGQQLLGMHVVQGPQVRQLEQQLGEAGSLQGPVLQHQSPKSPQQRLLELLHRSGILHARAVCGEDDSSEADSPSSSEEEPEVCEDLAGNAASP
Sequence of human Retinoid X Receptor beta (RXRb), RXRB (gene 6257) (P28702 whole entry, looked up, the tested form may be a part): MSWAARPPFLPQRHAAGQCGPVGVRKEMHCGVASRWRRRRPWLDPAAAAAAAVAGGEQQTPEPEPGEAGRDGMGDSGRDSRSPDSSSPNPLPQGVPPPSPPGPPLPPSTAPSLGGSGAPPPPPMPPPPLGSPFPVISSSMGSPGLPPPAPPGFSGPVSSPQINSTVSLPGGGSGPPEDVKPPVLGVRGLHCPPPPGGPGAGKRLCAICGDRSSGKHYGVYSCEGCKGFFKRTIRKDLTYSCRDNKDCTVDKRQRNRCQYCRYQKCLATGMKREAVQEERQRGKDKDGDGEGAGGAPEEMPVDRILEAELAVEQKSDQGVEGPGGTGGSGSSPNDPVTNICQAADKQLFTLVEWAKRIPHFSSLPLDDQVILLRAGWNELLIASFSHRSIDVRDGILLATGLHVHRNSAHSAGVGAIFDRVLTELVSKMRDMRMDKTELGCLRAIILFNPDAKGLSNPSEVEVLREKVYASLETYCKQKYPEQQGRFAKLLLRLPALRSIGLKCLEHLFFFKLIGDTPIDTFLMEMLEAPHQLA
Sequence of Retinoic acid receptor RXR-alpha (Homo sapiens) (P19793 whole entry, looked up, the tested form may be a part): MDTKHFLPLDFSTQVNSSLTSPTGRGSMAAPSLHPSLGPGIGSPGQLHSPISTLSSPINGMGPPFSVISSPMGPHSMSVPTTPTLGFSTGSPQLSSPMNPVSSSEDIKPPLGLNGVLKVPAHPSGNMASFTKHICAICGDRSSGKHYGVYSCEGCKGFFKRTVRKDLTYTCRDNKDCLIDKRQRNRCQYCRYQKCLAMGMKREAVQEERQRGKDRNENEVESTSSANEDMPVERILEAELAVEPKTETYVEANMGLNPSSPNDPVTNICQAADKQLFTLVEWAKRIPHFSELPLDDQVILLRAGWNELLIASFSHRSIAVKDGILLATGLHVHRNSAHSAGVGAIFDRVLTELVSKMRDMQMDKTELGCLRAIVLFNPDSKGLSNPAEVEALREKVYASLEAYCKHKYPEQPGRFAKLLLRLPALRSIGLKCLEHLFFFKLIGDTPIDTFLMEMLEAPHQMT
Sequence of E-selectin (Homo sapiens) (P16581 whole entry, looked up): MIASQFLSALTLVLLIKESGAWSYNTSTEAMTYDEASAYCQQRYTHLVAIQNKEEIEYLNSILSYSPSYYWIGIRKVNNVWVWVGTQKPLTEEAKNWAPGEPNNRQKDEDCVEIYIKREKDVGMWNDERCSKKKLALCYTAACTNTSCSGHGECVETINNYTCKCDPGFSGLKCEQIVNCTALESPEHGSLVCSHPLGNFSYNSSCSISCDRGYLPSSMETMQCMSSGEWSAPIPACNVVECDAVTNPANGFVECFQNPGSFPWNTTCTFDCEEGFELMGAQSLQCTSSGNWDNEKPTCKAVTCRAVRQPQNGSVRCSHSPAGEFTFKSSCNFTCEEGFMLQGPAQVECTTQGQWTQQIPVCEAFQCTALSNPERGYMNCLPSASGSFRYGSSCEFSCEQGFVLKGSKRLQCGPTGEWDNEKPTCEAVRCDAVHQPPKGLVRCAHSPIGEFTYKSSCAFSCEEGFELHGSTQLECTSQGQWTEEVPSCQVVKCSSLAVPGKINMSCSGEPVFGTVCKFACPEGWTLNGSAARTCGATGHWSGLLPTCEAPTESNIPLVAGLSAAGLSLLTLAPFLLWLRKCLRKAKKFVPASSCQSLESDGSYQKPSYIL

In the case of `O=C(O)/C=C/c1ccccc1`, the call in [1], in experiment [3] and in experiment [4] was inactive. Moreover, the concentration at half-maximal activity (AC50) in experiment [2] was 121 µM (active).

Turning to `CCCCCCCCCCCCc1ccc(O)cc1`, the call in experiment [1], in experiment [3] and in experiment [4] was inactive. In [2], the half-maximal activity concentration (AC50) is 3.36 µM (active).

Regarding `CC1=CP(=O)(c2ccccc2)CC1` (stereo not drawn), the molecule was called inactive in experiment [1], in [2] and in [3].

In the case of `COC(OC)(C(=O)c1ccccc1)c1ccccc1`, the molecule was called inactive in [1], in experiment [2], in [5], in [6], in experiment [7] and in experiment [8]. The result in [9], in experiment [4], in experiment [10], in experiment [11], in experiment [12] and in experiment [13] was inactive. Besides, the result in [14] and in experiment [15] was inactive.

For the molecule `COc1ccc(C(=O)c2ccccc2)c(O)c1`, the molecule was classed as inactive in [1], in experiment [6], in experiment [16], in [9], in experiment [11] and in [12]. The result in experiment [13], in experiment [14] and in experiment [15] was inactive. For the same molecule, the AC50 in experiment [2] is 28.7 µM (active); in experiment [7], 0.185 µM (active); in experiment [8], 27.8 µM (active); in experiment [10], 4.55 µM (active).

For the molecule `Fc1ccc(Br)cc1`, the outcome in experiment [1], in experiment [6], in experiment [7], in experiment [8], in experiment [16] and in experiment [9] was inactive. In addition, the call in experiment [4], in [10], in experiment [11], in [12], in [13] and in experiment [14] was inactive. Further, in [15], the result was inactive. In experiment [2], the half-maximal activity concentration (AC50) was 156 µM (active).

Consider `Cc1noc(NS(=O)(=O)c2ccc(N)cc2)c1C`, for which the result in [1] and in [3] was inactive.

Regarding `CCCCNS(=O)(=O)c1ccc(C)cc1`, the result in experiment [1] and in experiment [3] was inactive.

As for `CC(C)c1cc(C(C)C)cc(C(C)C)c1`, the AC50 in experiment [1] was 6.06 µM (active); in [2], 0.399 µM (active). For the same molecule, the molecule was classed as inactive in [4].

For `CCCCC1C(=O)N(c2ccccc2)N(c2ccccc2)C1=O`, the call in experiment [1], in [6], in experiment [7], in [8], in experiment [9] and in experiment [4] was inactive. Further, the result in experiment [10], in experiment [17], in experiment [12], in [13], in [14] and in experiment [15] was inactive. In experiment [11], the concentration at half-maximal activity (AC50) was 37.5 µM (active).

With `C=C[Si](OCCOC)(OCCOC)OCCOC`, the outcome in experiment [1], in experiment [3] and in experiment [4] was inactive.

Regarding `CCOC(=O)OC(=O)OCC`, the molecule was called inactive in experiment [1] and in experiment [3].

For `COc1ccc(-c2coc3cc(O)cc(O)c3c2=O)cc1`, the call in experiment [1], in [3] and in experiment [4] was inactive.

With `Cc1cc(=O)[nH]c(=O)[nH]1`, the molecule was classed as inactive in experiment [1], in experiment [3] and in experiment [4].

Regarding `CC1(C)[C@@H]2CC[C@@]1(C)C(=O)C2`, the result in experiment [1], in experiment [3] and in experiment [4] was inactive.

`O=C1CCCN1C1CCCCC1`: the molecule was called inactive in [2].

Take `CCOC(=O)c1ccc(C)cc1`: the molecule was classed as inactive in experiment [1], in experiment [2] and in [4].

Turning to `N#Cc1ccc(C(c2ccc(C#N)cc2)n2cncn2)cc1`, the molecule was called inactive in experiment [1], in experiment [2] and in experiment [4].

Regarding `CCCCC/C=C\C/C=C\CCCCCCCC(=O)O`, the molecule was classed as inactive in [1] and in [4].

For `CCCCc1ccc(Cl)cc1`, the outcome in [1], in experiment [2] and in experiment [4] was inactive.

For `Oc1c(Cl)cc(Cl)c(Cl)c1Cl`, the molecule was called inactive in experiment [1], in experiment [3], in [9], in [14] and in [15]. In addition, the AC50 in [6] is 29.2 µM (active); in experiment [7] it was 30.7 µM (active); in experiment [8], 25 µM (active); in experiment [10], 20 µM (active); in experiment [11] it was 16.6 µM (active); in experiment [12] it was 31.5 µM (active). In experiment [13], the concentration at half-maximal activity (AC50) is 24.5 µM (active).

On to `CCN1CCCC1=O`, for which the result in experiment [1], in experiment [3] and in experiment [4] was inactive.

For `Cc1cccc(C(C)(C)C)c1O`, the molecule was called inactive in experiment [1] and in experiment [4]. In addition, in experiment [2], the AC50 is 46.4 µM (active).

On to `O=S(=O)(O)c1ccc(Nc2nc(Nc3ccc(C=Cc4ccc(Nc5nc(Nc6ccc(S(=O)(=O)O)cc6)nc(N(CCO)CCO)n5)cc4S(=O)(=O)O)c(S(=O)(=O)O)c3)nc(N(CCO)CCO)n2)cc1`, for which the result in experiment [1], in experiment [2] and in [4] was inactive.

Turning to `CC(CCC(=O)O)(c1ccc(O)cc1)c1ccc(O)cc1`, the molecule was classed as inactive in [1], in experiment [3], in experiment [6], in [7], in experiment [18] and in [8]. Also, the result in experiment [9], in experiment [4], in experiment [10], in [17], in [12] and in [13] was inactive. In addition, the outcome in experiment [14] and in [15] was inactive.

The values above are taken from PubChem BioAssay (EPA / NIEHS).
